Inconclusive results are not listed. Unless noted, calls come from the whole dose curve; as a rule, active = well fitted curve in either direction with a large enough effect (not every such curve was filed as active); inconclusive = small, poorly fitted or top-dose-only effect, or another doubt; inactive = flat fitted curve, though single readings scatter.
What was measured:
[1] = AP1 Signaling Pathway (AID 357); conditions: ME-180 AP-1-bla reporter, EGF-induced, beta-lactamase ratio, 5 h; at 17.2 µM (top of the series) unless noted;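 note: ME-180 reporter cells stimulated with EGF at its EC50 level; % is set by controls: 0 for no effect and ±100 for the full control effect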
Procedure, shortened: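 Cells are seeded overnight, exposed to compound titrations and an EC50 level of EGF for 5 hours at 37 °C, then loaded with CCF4 dye for 2.5 hours. Beta-lactamase activity under the AP-1 element is read as a blue/green ratio.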

[2] = NFAT Signaling Pathway (AID 444); conditions: Jurkat NFAT-bla M1, carbachol, beta-lactamase ratio, 5 h; at 17.2 µM (top of the series) unless noted;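 note: carbachol stimulus at about its EC50 of 1 µM final; % is set by controls: 0 for no effect and ±100 for the full control effect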
Procedure, shortened: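 Jurkat cells with NFAT-driven β-lactamase reporter and co-expressed M1 receptor, stimulated with carbachol (final 1 uM, ~EC50), compound titration, 5 h at 37 °C. CCF4 loaded 1 h at RT; 460/530 nm ratio gave %activity and AC50.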

[3] = Stat Signaling Pathway (AID 446); conditions: ME-180 SIE beta-lactamase reporter, IL-6 stimulated, 5 h; at 17.2 µM (top of the series) unless noted;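 note: ME-180 cervical cancer cells given 40 pM IL-6 alongside compound; SIE-controlled beta-lactamase reporter measured as 460/530 nm FRET emission ratio; % is set by controls: 0 for no effect and ±100 for the full control effect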
Procedure, shortened: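 ME-180 SIE-bla cells; overnight plating; cpd + IL-6 40 pM, 5 h, 37 C; LiveBLAzer 2.5 h RT; 460/530 nm emission ratio. Normalized to 300 pM IL-6 and 125 nM JAK inhibitor controls.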

[4] = target: Glucocorticoid receptor (Homo sapiens) (UniProt P04150); experiment: GR-GFP Redistribution (AID 450;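 active = compounds whose dose series gives a full or clear partial fitted curve of increased nuclear translocation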; note: potency is the fitted concentration of half-maximal effect)
Glucocorticoid receptor (Homo sapiens), sequence (P04150 whole entry, looked up): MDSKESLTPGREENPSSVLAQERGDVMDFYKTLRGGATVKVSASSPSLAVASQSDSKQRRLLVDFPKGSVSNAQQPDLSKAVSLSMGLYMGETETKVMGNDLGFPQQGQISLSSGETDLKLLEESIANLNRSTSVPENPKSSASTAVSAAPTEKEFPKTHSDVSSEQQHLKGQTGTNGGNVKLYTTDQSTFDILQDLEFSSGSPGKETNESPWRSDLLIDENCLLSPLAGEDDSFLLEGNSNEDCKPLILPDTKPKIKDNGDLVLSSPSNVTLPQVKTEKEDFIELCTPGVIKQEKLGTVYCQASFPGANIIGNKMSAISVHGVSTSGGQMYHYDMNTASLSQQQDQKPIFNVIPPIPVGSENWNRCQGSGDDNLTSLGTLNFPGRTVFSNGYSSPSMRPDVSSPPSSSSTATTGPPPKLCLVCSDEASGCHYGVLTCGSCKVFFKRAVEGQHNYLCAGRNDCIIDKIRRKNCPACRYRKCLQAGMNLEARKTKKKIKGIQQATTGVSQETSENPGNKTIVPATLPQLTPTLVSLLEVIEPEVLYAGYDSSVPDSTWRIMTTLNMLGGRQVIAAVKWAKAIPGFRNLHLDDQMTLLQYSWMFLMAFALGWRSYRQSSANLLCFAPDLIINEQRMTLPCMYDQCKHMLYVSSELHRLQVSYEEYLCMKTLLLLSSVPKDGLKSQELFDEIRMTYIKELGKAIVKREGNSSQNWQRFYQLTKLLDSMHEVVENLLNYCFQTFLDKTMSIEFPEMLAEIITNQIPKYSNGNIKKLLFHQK

O=S(=O)(c1ccccc1)N(CC(O)CN1CCCCC1)c1ccccc1 (centres undefined)
inactive: activity change, negative = inhibition [1] -4.48% | activity change, negative = inhibition [2] -23% | activity, negative = inhibition [3] 3.01% | Potency [4] > 20.6 µM

CC(C)(C)C1=Nn2c(nnc2C2CCCCC2)SC1
inactive: activity change, negative = inhibition [1] -2.23% | activity change, negative = inhibition [2] -6.37% | activity, negative = inhibition [3] 22.7% | Potency [4] > 20.6 µM

CC(NC(=O)OCc1ccccc1)C(=O)OCN1C(=O)c2ccccc2C1=O (centres undefined)
inactive: activity change, negative = inhibition [1] -1.4% | activity change, negative = inhibition [2] -16.6% | activity, negative = inhibition [3] 13.6% | Potency [4] > 20.6 µM

O=C(Oc1ccccc1N1C(=O)CCC1=O)c1ccco1
inactive: activity change, negative = inhibition [1] 11.4% | activity change, negative = inhibition [2] 8.69% | activity, negative = inhibition [3] 1.19% | Potency [4] > 20.6 µM

CCOC(=O)NC1(C(F)(F)F)C(=O)NC(C)=C1C#N (centres undefined)
inactive: activity change, negative = inhibition [1] 26.2% | activity change, negative = inhibition [2] -4.71% | activity, negative = inhibition [3] 1.98% | Potency [4] > 20.6 µM

Cc1nc2c(c(N3CCOCC3)n1)OCC(=O)N2
inactive: activity change, negative = inhibition [1] 6.3% | activity change, negative = inhibition [2] -1.47% | activity, negative = inhibition [3] 6.75% | Potency [4] > 20.6 µM

Cn1c(OCc2cccnc2)nc2c1c(=O)n(Cc1ccc(Cl)cc1)c(=O)n2C
inactive: activity change, negative = inhibition [1] -16.3% | activity change, negative = inhibition [2] 22% | activity, negative = inhibition [3] -15.9% | Potency [4] > 20.6 µM

CCC(c1c(C)n(C)n(-c2ccccc2)c1=O)c1c(C)n(C)n(-c2ccccc2)c1=O
inactive: activity change, negative = inhibition [1] 6.29% | activity change, negative = inhibition [2] 9.43% | activity, negative = inhibition [3] 10.1% | Potency [4] > 20.6 µM

Cc1noc(NS(=O)(=O)c2ccc(NC(=O)COc3ccccc3)cc2)c1C
inactive: activity change, negative = inhibition [1] 2.17% | activity change, negative = inhibition [2] 1.26% | activity, negative = inhibition [3] -0.515% | Potency [4] > 20.6 µM

Cc1c(C(=O)O)sc(=S)n1-c1ccccc1
inactive: activity change, negative = inhibition [1] 11% | activity change, negative = inhibition [2] 2.74% | activity, negative = inhibition [3] 4.36% | Potency [4] > 20.6 µM

COc1ccc(Nc2nnc(C)c3ccccc23)cc1C(N)=O
inactive: activity change, negative = inhibition [1] -4.55% | activity change, negative = inhibition [2] 10.7% | activity, negative = inhibition [3] -9.16% | Potency [4] > 20.6 µM

O=c1[nH]c(CN(CCO)CCO)nc2c1C1(CCCCC1)Cc1ccccc1-2
inactive: activity change, negative = inhibition [1] 8.29% | activity change, negative = inhibition [2] 6.88% | activity, negative = inhibition [3] -8.23% | Potency [4] > 20.6 µM

Cc1cc(C)nc(NC(=O)c2ccc(OC(C)C)cc2)n1
inactive: activity change, negative = inhibition [1] -5.46% | activity change, negative = inhibition [2] -4.53% | activity, negative = inhibition [3] -7.33% | Potency [4] > 20.6 µM

Cc1ccc2[nH]c3c(c2c1)CN(C(=O)CN1CC(C)OC(C)C1)CC3 (centres undefined)
inactive: activity change, negative = inhibition [1] -2.87% | activity change, negative = inhibition [2] -2.75% | activity, negative = inhibition [3] 2.26% | Potency [4] > 20.6 µM

CC(=O)O[C@@]12CO[C@@H]1C[C@H](O)[C@@]1(C)C(=O)[C@H](O)C3=C(C)[C@@H](OC(=O)[C@H](O)[C@@H](NC(=O)OC(C)(C)C)c4ccccc4)C[C@](O)([C@@H](OC(=O)c4ccccc4)[C@H]21)C3(C)C
inactive: activity change, negative = inhibition [1] -3.46% | activity change, negative = inhibition [2] 29.1% | activity, negative = inhibition [3] -5.76% | Potency [4] > 20.6 µM

COC(=O)CC1SC(=O)NC1=O (centres undefined)
inactive: activity change, negative = inhibition [1] 6.96% | activity change, negative = inhibition [2] 5.58% | activity, negative = inhibition [3] 7.23% | Potency [4] > 20.6 µM

CCOC(=O)COc1ccc(Oc2nc(C)cc(OC)n2)nn1
inactive: activity change, negative = inhibition [1] 13.9% | activity change, negative = inhibition [2] 12.6% | activity, negative = inhibition [3] -0.709% | Potency [4] > 20.6 µM

O=C(O)c1ccc(C2CCCCC2)cn1
inactive: activity change, negative = inhibition [1] 12.7% | activity change, negative = inhibition [2] -13.3% | activity, negative = inhibition [3] 15.1% | Potency [4] > 20.6 µM

COc1ccc(-c2nc3n(c2Br)CCC3)cc1
inactive: activity change, negative = inhibition [1] -3.45% | activity change, negative = inhibition [2] 1.51% | activity, negative = inhibition [3] 0.643% | Potency [4] > 20.6 µM

O=C(O)c1ccc(COCC(F)(F)C(F)F)o1
inactive: activity change, negative = inhibition [1] 10.1% | activity change, negative = inhibition [2] 28.1% | activity, negative = inhibition [3] 2.03% | Potency [4] > 20.6 µM

CCc1nc(SCc2cccnc2)c(C#N)cc1C
inactive: activity change, negative = inhibition [1] -8.39% | activity change, negative = inhibition [2] -24.2% | activity, negative = inhibition [3] 0.873% | Potency [4] > 20.6 µM

COc1cccc(/C=C2/CN(C)CC3=C2OC(N)=C(C#N)C3c2cccc(OC)c2)c1 (centres undefined)
inactive: activity change, negative = inhibition [1] -20.4% | activity change, negative = inhibition [2] -0.393% | activity, negative = inhibition [3] -1.9% | Potency [4] > 20.6 µM

COC(=O)CSc1nnc(C)c(=O)[nH]1
inactive: activity change, negative = inhibition [1] 0.589% | activity change, negative = inhibition [2] 3.42% | activity, negative = inhibition [3] 5.67% | Potency [4] > 20.6 µM

O=C1CCc2nc3ccccc3c(=O)n2N1
inactive: activity change, negative = inhibition [1] -6.16% | activity change, negative = inhibition [2] 22.2% | activity, negative = inhibition [3] -4.8% | Potency [4] > 20.6 µM

Nc1nnnn1/N=C/c1cccs1
inactive: activity change, negative = inhibition [1] 7.92% | activity change, negative = inhibition [2] -9.98% | activity, negative = inhibition [3] 2.51% | Potency [4] > 20.6 µM

COc1ccccc1Nc1ncnc2c1cnn2-c1cccc(C)c1
inactive: activity change, negative = inhibition [1] -28.5% | activity change, negative = inhibition [2] -14.7% | activity, negative = inhibition [3] -6.58% | Potency [4] > 20.6 µM

COc1c(O)ccc2cnn(-c3ccccc3C)c(=O)c12
inactive: activity change, negative = inhibition [1] 12.5% | activity change, negative = inhibition [2] -7.24% | activity, negative = inhibition [3] 25.4% | Potency [4] > 20.6 µM

COC(=O)c1ccc(N2C(=O)CC(N3CCN(C(=O)c4ccco4)CC3)C2=O)cc1 (centres undefined)
inactive: activity change, negative = inhibition [1] 3.9% | activity change, negative = inhibition [2] -1.87% | activity, negative = inhibition [3] 0.889% | Potency [4] > 20.6 µM

CC(=O)c1cc(C#N)c(SCC(=O)C(C)(C)C)nc1C
inactive: activity change, negative = inhibition [1] -4.83% | activity change, negative = inhibition [2] -23.2% | activity, negative = inhibition [3] 12.6% | Potency [4] > 20.6 µM

COc1ccc(OCC(=O)N2CCN(C(=O)c3cccc4ccccc34)CC2)cc1
inactive: activity change, negative = inhibition [1] -4.98% | activity change, negative = inhibition [2] 5.36% | activity, negative = inhibition [3] -1.16% | Potency [4] > 20.6 µM

COc1ccc(/C(O)=C2/C(=O)C(=O)N(CCN3CCOCC3)C2c2cccnc2)cc1OC (centres undefined)
inactive: activity change, negative = inhibition [1] -2.7% | activity change, negative = inhibition [2] 7.11% | activity, negative = inhibition [3] 6.33% | Potency [4] > 20.6 µM

COc1ccc(N2CCN(c3nc4c(c(=O)[nH]c(=O)n4C)n3CCCc3ccccc3)CC2)cc1
inactive: activity change, negative = inhibition [1] 22% | activity change, negative = inhibition [2] -12.3% | activity, negative = inhibition [3] -11% | Potency [4] > 20.6 µM

CCNc1nc(Oc2ccccc2)nc(OC(C)C(=O)OCC)n1 (centres undefined)
inactive: activity change, negative = inhibition [1] -1.07% | activity change, negative = inhibition [2] 6.54% | activity, negative = inhibition [3] 1.47% | Potency [4] > 20.6 µM

COc1ccccc1C1/C(=C(/O)c2ccc(C)cc2)C(=O)C(=O)N1Cc1ccco1 (centres undefined)
inactive: activity change, negative = inhibition [1] 12.8% | activity change, negative = inhibition [2] 15.4% | activity, negative = inhibition [3] -15.4% | Potency [4] > 20.6 µM

CCOC(=O)c1c(C(F)(F)C(F)(F)C(F)(F)C(F)(F)F)n[nH]c1C
inactive: activity change, negative = inhibition [1] 4.08% | activity change, negative = inhibition [2] -9.51% | activity, negative = inhibition [3] -8.59% | Potency [4] > 20.6 µM

CC1(C)Cc2nc(N)c(C(=O)NCCO)cc2CO1
inactive: activity change, negative = inhibition [1] 8.22% | activity change, negative = inhibition [2] 3.25% | activity, negative = inhibition [3] 9.02% | Potency [4] > 20.6 µM

Cc1nc(SCC(=O)Nc2ccc3c(c2)OCO3)c(C#N)c2c1CCCC2
inactive: activity change, negative = inhibition [1] -14.5% | activity change, negative = inhibition [2] -1.28% | activity, negative = inhibition [3] -15.4% | Potency [4] > 20.6 µM

O=C1OC2CCC1(c1ccccc1)C2 (centres undefined)
inactive: activity change, negative = inhibition [1] -4.71% | activity change, negative = inhibition [2] 10% | activity, negative = inhibition [3] -3.95% | Potency [4] > 20.6 µM

O=C1CC(c2ccco2)CC(O)=C1C=NCCN1CCN(C2CC(=O)N(c3ccccc3)C2=O)CC1 (centres undefined)
inactive: activity change, negative = inhibition [1] -3.13% | activity change, negative = inhibition [2] -22.1% | activity, negative = inhibition [3] -0.0328% | Potency [4] > 20.6 µM

CC(C)OC(=O)c1sc2nc3c(cc2c1N)C(=O)CCC3
inactive: activity change, negative = inhibition [1] -5.75% | activity change, negative = inhibition [2] 7.77% | activity, negative = inhibition [3] -1.01% | Potency [4] > 20.6 µM

CC(C)(C)c1ccc(C(=O)C=[N+]=[N-])cc1
inactive: activity change, negative = inhibition [1] 0.479% | activity change, negative = inhibition [2] 1.56% | activity, negative = inhibition [3] 4.94% | Potency [4] > 20.6 µM

C/C(=N/n1cnnc1)c1cccnc1
inactive: activity change, negative = inhibition [1] -1.84% | activity change, negative = inhibition [2] -0.807% | activity, negative = inhibition [3] 16.1% | Potency [4] > 20.6 µM

Cc1cccn2c(=O)c3cc(C(=O)NCc4cccnc4)c(=N)n(C)c3nc12
inactive: activity change, negative = inhibition [1] 0.507% | activity change, negative = inhibition [2] 5.48% | activity, negative = inhibition [3] 10% | Potency [4] > 20.6 µM

O=C(OCCN1CCOCC1)c1ccc(OCCN2CCOCC2)cc1
inactive: activity change, negative = inhibition [1] 1.65% | activity change, negative = inhibition [2] -7.8% | activity, negative = inhibition [3] -3.54% | Potency [4] > 20.6 µM

CC1(c2cnc(Nc3ccccc3)s2)CCC(=O)O1 (centres undefined)
inactive: activity change, negative = inhibition [1] -10.6% | activity change, negative = inhibition [2] -7.05% | activity, negative = inhibition [3] 22.3% | Potency [4] > 20.6 µM

COc1ccc(OC)c(C(O)c2coc3ccc(O)c(CN4CCOCC4)c23)c1 (centres undefined)
inactive: activity change, negative = inhibition [1] 0.618% | activity change, negative = inhibition [2] -10.4% | activity, negative = inhibition [3] -5.12% | Potency [4] > 20.6 µM
